Results published in PubChem BioAssay AID1567 (National Center for Advancing Translational Sciences (NCATS), 2009).
Inconclusive results are not listed. A call without a number means that no potency is given here. Calls of active or inactive are those of the source. Calls come from the whole dose curve; as a rule, active = well fitted inhibition curve with a large enough effect; inconclusive = small, poorly fitted or top-dose-only effect, or effect the other way; inactive = no such curve, though single readings can be large or run the other way.

Target: Thyroid hormone receptor beta (Homo sapiens) (UniProt P10828)
Sequence (P10828 whole entry, looked up): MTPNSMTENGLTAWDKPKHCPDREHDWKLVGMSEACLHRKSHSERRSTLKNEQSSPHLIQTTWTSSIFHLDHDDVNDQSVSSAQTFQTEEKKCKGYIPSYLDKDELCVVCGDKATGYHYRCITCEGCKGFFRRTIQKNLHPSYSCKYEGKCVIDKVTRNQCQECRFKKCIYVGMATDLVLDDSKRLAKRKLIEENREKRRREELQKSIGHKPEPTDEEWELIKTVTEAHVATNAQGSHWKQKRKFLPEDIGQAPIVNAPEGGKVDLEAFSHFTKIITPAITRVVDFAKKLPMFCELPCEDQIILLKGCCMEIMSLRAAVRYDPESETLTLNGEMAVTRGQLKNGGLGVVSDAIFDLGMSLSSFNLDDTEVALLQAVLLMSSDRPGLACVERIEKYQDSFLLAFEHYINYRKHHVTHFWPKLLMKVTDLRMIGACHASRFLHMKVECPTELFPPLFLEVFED
Experiment: Cell-based Gene Reporter Secondary Assay to Characterize qHTS Inhibitors of the Interaction of Thyroid Hormone Receptor and Steroid Receptor Coregulator 2
Source text: NIH Molecular Libraries Probe Production Network [MLPCN] NIH Chemical Genomics Center [NCGC] MLPCN Grant: DK058080 Assay Provider: R. Kip Guy, St. Jude Children's Research Hospital NCGC Assay Overview: Thyroid receptor (TR) regulates many homeostatic processes including basal metabolism, cardiovascular function, body weight, and lipid trafficking. TR modulators are potential therapeutics for obesity and hyperlipidemias but current thyroid analogs have undesirable side effects, particularly cardiac stimulation. This secondary assay characterized selected actives identified in the qHTS for Inhibitors of the Interaction of Thyroid Hormone Receptor and Steroid Receptor Coregulator 2. The human follicular thyroid carcinoma cell line WRO (kindly provided by Dr. M. D. Ringel) stably expresses TRbeta and a luciferase reporter gene fused to TR response element. The addition of T3 ligand elevates expression of the TRE luciferase reporter. This assay measures the transcriptional activity of compounds.
NCGC Assay Protocol Summary: Cells were maintained in RPMI 1640 culture medium supplemented with 10% heat-inactivated FBS, 0.33 mg/ml hygromycin, 0.33 mg/ml geneticin, 50 units/ml penicillin, 50 ug/ml streptomycin. […] Following incubation, plates were equilibrated at ambient temperature for 30 min, 30 ul of Bright-Glo (Promega) was added and luminescence was detected by an EnVision (PerkinElmer).

Row | Structure (SMILES) | Potency
1 | CCCCCn1c(N)c(C(=O)NCc2cccs2)c2nc3ccccc3nc21 | inactive
2 | COP(=S)(OC)Oc1ccc([N+](=O)[O-])cc1 | 3.98 µM (active)
